The list is not random: actives were taken first. Their share in the collection is about 19%.
DT40 TDP1 no CPT: qHTS for Inhibitors of human tyrosyl-DNA phosphodiesterase 1 (TDP1): qHTS in cells in absence of CPT; DT40 Tdp1-/- hTDP1 cells, no CPT, ATP luminescence, 48 h; Potency, µM (top dose mostly 46.2 µM), for the others: at the highest dose activity change, negative = growth inhibition, usual class: inhibitors; hit rate 15% among 420,000; further: potency means the concentration at half of the fitted maximal effect; nearly all actives have a fitted effect of over 55% in size
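Luminescent ATP content (CellTiter-Glo) served as the growth readout. Knockout chicken DT40 cells expressing human TDP1 were exposed to compounds without camptothecin for a minimum 48 hr at 37 °C.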
IL-1B inflam inh: qHTS for Inhibitors of Inflammasome Signaling: IL-1-beta AlphaLISA Primary Screen; activity change, % at 57.5 µM; THP-1 LPS/ATP IL-1B secretion, AlphaLISA, 16 h; hits give low values; hit rate 4.7% among 360,000; in the data active means activity change below about -50%; inconclusive means mostly about -30% to -49%
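Secreted IL-1B measured by AlphaLISA bead assay after 16 h compound exposure of THP-1 cells; compounds (final up to 57.5 uM) added 1 h before LPS (250 ng/mL) and ATP (1.25 mM) stimulation; lower signal means less secretion.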
HT1080-NT tox: qHTS for induction of synthetic lethality in tumor cells producing 2HG: qHTS for the HT-1080-NT fibrosarcoma cell line; HT-1080-NT fibrosarcoma viability, CellTiter-Glo ATP luminescence, 48 h; Potency, µM (highest dose often 46.1 µM), for the others: at the highest dose activity, negative = less viability, most hits filed as cytotoxic; hit rate 1.6% among 360,000;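 further: NT is the 2HG producing partner of a matched IDH1 knockdown line; potency means the concentration at half of the fitted maximal effect; 0% = DMSO-treated cells and -100% = media-only wells without cells; nearly all actives have a fitted effect of over 55% in size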
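Viability by CellTiter-Glo luminescence after 48 h compound exposure at 37C of HT-1080-NT cells (750/well, RPMI, 5% FBS). % activity scaled between DMSO wells and medium-only wells, then curve-fitted and categorized by curve class.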
TDP1 cell CPT: qHTS for Inhibitors of human tyrosyl-DNA phosphodiesterase 1 (TDP1): qHTS in cells in presence of CPT; Potency, µM (highest dose often 46.2 µM), without a hit: at the highest dose activity change, negative = growth inhibition, hits mostly inhibitors; chicken DT40 Tdp1-/-;hTDP1 cells + 20 nM CPT, ATP luminescence, 48 h; hit rate 12% among 420,000; further: potency means the concentration at half of the fitted maximal effect; nearly all actives have a fitted effect of over 55% in size
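Chicken DT40 Tdp1-/- cells complemented with human TDP1, 400 cells/well, exposed to compounds plus 20 nM camptothecin for at least 48 h at 37 C; viability read as ATP content by CellTiter-Glo luminescence.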
HT1080 IDH1KD tx: qHTS for induction of synthetic lethality in tumor cells producing 2HG: qHTS for the HT-1080-IDH1KD cell line. HT-1080 IDH1 knockdown viability, ATP luminescence, 48 h. Potency, µM (doses to about 46.1 µM), for the others: at the highest dose activity, negative = toxicity, most hits filed as cytotoxic. hit rate 2% among 360,000;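 further: potency means the concentration at half of the fitted maximal effect; 0% = DMSO wells and -100% = cell-free medium wells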
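After a 2 h attachment period, IDH1KD HT-1080 cells took pin-transferred compound for 48 h at 37 °C; ATP-based luminescence after 10 min room-temperature reagent incubation reported viability.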
Numbers without * were called inactive; ? = inconclusive; . = no result given; ! = not confirmed by another sample. Unless noted, the call rests on the fitted dose curve; in most records, active means well fitted curve in the direction sought with a large enough effect; inconclusive means small, poorly fitted or top-dose-only effect, or another doubt; inactive means no such curve, though single readings can be large; an effect the other way counts as inactive or inconclusive. Unless noted, on the % scale 0 is the no-effect control and ±100 the full control effect.

SMILES | DT40 TDP1 no CPT | IL-1B inflam inh | HT1080-NT tox | TDP1 cell CPT | HT1080 IDH1KD tx
COc1ccccc1-c1oc2ccccc2c(=O)c1OC | ? | . | . | 6.68µM* | .
CC1=CC(C)(C)NC(=S)N1c1ccc2ccccc2c1 | ? | 11.4 | 5.62µM* | ? | 7.08µM*!
COc1ccc(C2C(O)C(c3c[nH]c4ccccc34)=NN2C(=O)CCl)cc1 (stereo not given) | 0.581µM* | -99.4* | 0.461µM* | 0.326µM* | 0.651µM*
O=C(CSc1cccc[n+]1[O-])Nc1ccccc1C(F)(F)F | -6.3% | 6.2 | 3.0% | -6.2% | 10.5%
Cc1ccc(-c2nc3ccccc3[nH]2)cc1NC(=O)c1ccc2c(c1)OCO2 | ? | -17.1 | -7.1% | ? | -12.2%
Cc1ccc(C(=O)n2c(-c3ccccc3)cnc2SCC(=O)Nc2ccccc2)cc1 | ? | -11.3 | -5.6% | -6.7% | -1.7%
CCN(CC)S(=O)(=O)c1cc(NC(=O)C(C)N2CCc3ccccc32)ccc1C (stereo not given) | 25.9µM* | ? | ? | ? | -24.3%
O=C(N/N=C\c1ccc(CNS(=O)(=O)c2ccc(Cl)cc2)o1)C(=O)Nc1ccc(Oc2ccccc2)cc1 | 6.51µM* | 4.0 | 1.6% | 2.91µM* | -0.5%
Cc1ccc(S(=O)(=O)Nc2ccc3c(c2)C(=O)N([C@@H](C)CO)C[C@@H](C)[C@@H](CN(C)C(=O)NC(C)C)OCCCC[C@H](C)O3)cc1 | ? | -9.5 | 9.7% | -18.1% | 21.1%
COc1ccc(C(=O)NCC(c2cccnc2)N2CCN(c3ccc(F)cc3)CC2)cc1 (stereo not given) | 10.3µM* | . | . | 14.6µM* | .
N#CCCn1c(=O)c(-c2ccccc2)nc2cnc(N3CCOCC3)nc21 | -11.8% | . | . | -8.5% | .
Cc1ccc(S(=O)(=O)/N=C2/C=C(Sc3ncn[nH]3)C(=O)c3ccccc32)cc1 | 0.366µM* | -104.8* | 18.4µM* | 0.326µM* | 3.66µM*
Cc1ccc(CNC(=S)Nc2ccc(NS(=O)(=O)c3ccc(C)cc3)cc2)cc1 | 23.1µM* | -0.2 | -28.7% | ? | ?
Cc1ccc(NC(=O)c2c3c(nc4ccccc24)C(=O)N(C2CCCCC2)C3)cc1F | 11.6µM* | . | . | 8.2µM* | .
CC(=O)Nc1ccc(SC[C@H](C)CN2CC[C@H](O)CCC2=O)cc1 | -16.2% | -4.9 | 11.2% | -15.8% | 9.4%
CCOC(=O)Cn1c(=O)oc2cc(S(=O)(=O)NC3CCCCC3)ccc21 | ? | 7.7 | 3.4% | ? | 2.3%
Cc1ccc(Cn2c(C(C)Nc3nc(C)cs3)nc3cc(Cl)c(Cl)cc32)cc1 (stereo not given) | ? | 15.7 | -23.5% | ? | 0.4%
CN1CCN(c2nc(-c3ccccc3)nc(-c3ccccc3)c2C#N)CC1 | ? | -96.1* | -4.4% | ? | -1.8%
CCN1CCN(c2nc3c(C)cccn3c(=O)c2/C=C(\C#N)S(=O)(=O)c2ccc(Cl)cc2)CC1 | -6.9% | -21.0 | 2.0% | -10.7% | -5.1%
Cc1ccc(-c2noc(CNC(=O)c3ccc(C)c(Cl)c3)n2)cc1 | 23.1µM* | . | . | ? | .
COc1ccc(-c2cc(-c3ccccc3)c(C#N)c(=S)[nH]2)cc1 | -12.5% | 12.0 | -1.1% | 1.9% | 1.7%
Cc1ccc(CN(Cc2ccco2)c2cnc(S(C)(=O)=O)nc2C(=O)Nc2ccc(Br)cc2)o1 | ? | . | . | 18.4µM* | .
CCc1ccccc1NC(=S)N1CCN(c2cccc(OC)c2)CC1 | -2.6% | 18.7 | 22.2% | 2.4% | 5.5%
CC(C)(C)NC(=S)NC(=O)C12CC3CCC(CC(C3)C1)C2 | ? | -3.4 | 2.6% | ? | 12.4%
Cc1ccc(C)n1-c1nnc(N2CCC(C(=O)Nc3ccccc3Br)CC2)s1 | 16.4µM* | . | . | ? | .
SMILES | DT40 TDP1 no CPT | IL-1B inflam inh | HT1080-NT tox | TDP1 cell CPT | HT1080 IDH1KD tx
CCS(=O)(=O)N1CCc2cc(C(=O)NCc3ccc(Cl)cc3)ccc21 | 16.4µM* | . | . | ? | .
O=S(=O)(c1cccc(-c2n[nH]c(=S)o2)c1)N1CCOCC1 | 4.6% | 19.7 | 3.1% | 11.8% | 7.2%
COC(=O)C[C@@H]1C=C[C@H](NC(=O)Cc2ccccn2)[C@@H](CO)O1 | -13.1% | 26.7 | 11.4% | 5.7% | 4.3%
Cc1cc(C(=O)CCl)c(C)n1CCc1ccccc1 | 4.61µM* | -100.0* | 13µM* | 3.26µM* | ?
N#C/C(=C\c1ccc(N2CCOCC2)o1)C(=O)NC1CCCCC1 | ? | -9.9 | 8.0% | -20.4% | -1.0%
O=C(CCN1C(=O)C2C3C=CC(C3)C2C1=O)N1CCN(c2ccc([N+](=O)[O-])cc2)CC1 (stereo not given) | ? | 18.1 | -1.7% | ? | -4.1%
Cc1c(C)n(Cc2ccccc2)c2ccc(C(=O)NCCc3ccccc3Cl)cc12 | ? | . | . | 20.6µM* | .
COc1ccc(N(Cc2cc3ccc(C)cc3[nH]c2=O)C(=O)c2ccco2)cc1 | 20.6µM* | -15.4 | 15.2% | 23.1µM* | 19.4%
O=C(NCc1ccccc1Br)c1ccc2c(c1)nc1n2CCOC1 | -17.3% | . | . | -7.0% | .
O=C(CCN1CCCC1Cc1ccccc1)c1ccc2c(c1)OCCO2 (stereo not given) | 2.31µM* | -100.7* | -4.5% | 2.59µM* | ?
Cc1cc(N)n(-c2ccccc2)n1 | 1.6% | -6.6 | -1.7% | -9.7% | 2.2%
COc1ccc(/C=C/C(=O)Nc2ccccc2C(F)(F)F)cc1OC | -1.8% | 16.7 | -5.2% | 15.0% | 8.8%
CC(=O)c1ccc(N2CCN(C(=O)CCC(=O)c3cccs3)CC2)cc1 | -29.7% | -1.1 | 6.6% | -18.6% | -3.7%
Cc1cccc(NCc2ccc(O)c3ncccc23)c1C | 14.6µM* | 23.5 | -23.4% | ? | ?
Cc1ccc(NC(=O)C(C)N2CCN(C)CC2)cc1S(=O)(=O)N1CCOCC1 (stereo not given) | 8.6% | 6.5 | 6.4% | -2.0% | 0.3%
O=C(COC(=O)C1=COCCO1)NC(=O)c1ccc(OC(F)F)cc1 | -19.4% | 34.1 | -0.6% | -1.9% | 1.8%
CC(C)NC(=O)C1(C)CCN1C(=O)Cc1ccc(-c2ccccc2)cc1 (stereo not given) | 13µM* | -1.5 | ? | 16.4µM* | ?
O=C(Nc1ccccc1)Nc1cccc(NC(=O)Nc2ccccc2)c1F | -1.8% | 19.7 | -3.3% | 4.2% | 0.0%
